# KLF5 inh: inhibitors of KLF5 expression | inhibition, % at 5 µM | DLD-1 KLF5 promoter-luciferase reporter, luminescence | AID 1700 | 290,000 tested, 0.23% active;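 active means inhibition above a per-plate limit of that plate's mean compound inhibition plus 3 SD, cut at about 60% in these data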;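 further: higher means less KLF5 promoter-driven luciferase light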
# aSyn 5UTR inh: MLPCN primary screen, SNCA 5' untranslated region | alpha-synuclein 5'UTR reporter, inhibitor activity | inhibition, % (tested at 7.5 µM) | 300,000 tested, 0.82% active; in the data active means inhibition above about 60%; inconclusive means no clear call, values can overlap the other calls;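 further: H4 neuroglioblastoma cells stably carrying SNCA 5'UTR luciferase fusion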
# BaF3 tox: parental Ba/F3 viability inhibition as JAK2V617F counter-screen; 220,000 tested, 1.1% active; CellTiter-Glo ATP luminescence; inhibition, % at 5.6 µM;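 active means inhibition above a per-campaign cutoff, the mean inhibition of all tested compounds plus 3 SD, cut at about 27% in these data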
# Ba/F3 V617F tox: lowers viability of Ba/F3 cells expressing EpoR and JAK2V617F | inhibition, % at 5.6 µM | 220,000 tested, 1.1% active | AID 1446 | ATP luminescence;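 active means inhibition above the campaign mean plus 3 SD over all tested compounds, cut at about 24% in these data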;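 further: cytokine-independent growth of Ba/F3 cells driven by EpoR plus mutant JAK2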
# IEC-6 tox: IEC-6 cytotoxicity, counter-screen for KLF5 inhibitors. inhibition, % at 5 µM. luminescence viability. 290,000 tested, 0.78% active; in the data active means inhibition above about 22%
# APP transl inh: APP translation inhibition; SH-SY5Y APP 5'UTR-luciferase reporter, luminescence; inhibition, % at 2 µM; 190,000 tested, 0.82% active; AID 1285;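 active means inhibition above a set limit, derived from the sample mean plus 3 SD, cut at about 45% in these data; inconclusive means one replicate passes the limit while the other fails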
# Numbers stand for hits; – = inactive; ? = inconclusive; · = no result given. Sampled rows, rich in hits. Any-hit rate of the full collection: about 2.2%.
SMILES,KLF5 inh,aSyn 5UTR inh,BaF3 tox,Ba/F3 V617F tox,IEC-6 tox,APP transl inh
Clc1ccc(-n2cc(-c3ccc(Br)cc3)[n+]3c2CCCCC3)cc1,–,–,60.5,54.8,–,·
COc1ccc(C2=Nn3c(nnc3-c3ccncc3)SC2)cc1,–,–,–,–,–,–
Cc1sc(NC(=O)c2ccc(=O)n(C)n2)nc1-c1ccccc1,–,–,45,44,–,–
CCn1c(=NC(=O)c2ccc(S(=O)(=O)N3CCOCC3)cc2)sc2cccc(OC)c21,–,–,42,35,–,–
Cc1sc2ncnc(NCC(C)(C)N3CCOCC3)c2c1C,–,–,37,–,–,–
COc1cccc(/C=C/C(=O)OCC(=O)NC(=O)NC2CCCCC2)c1,·,–,·,·,·,·
COc1ccc(C2=Nc3cccc4cccc(c34)N2)cc1,–,–,–,–,–,–
Cc1cccc(-c2nc3cc(NC(=O)C4CCCO4)ccc3o2)c1 (configuration not stated),–,72,–,–,–,–
O=C(Oc1c(CN2CCOCC2)cc(Cl)c2cccnc12)c1ccccc1Cl,–,105,–,–,–,53
Oc1ccccc1N=Nc1nc(-c2ccccc2)c(-c2ccccc2)[nH]1,–,107,97,98,–,88
Cc1oc2c(c1C(=O)N1CCC(C)CC1)C(=O)c1ccccc1C2=O,–,83.4,–,–,–,–
O=C(CCn1c(=O)[nH]c2ccccc2c1=O)NCCSCc1ccccc1,–,–,–,–,–,–
COc1ccc(-c2cc3nc(C)cc(-c4ccc(OC)cc4)n3n2)cc1,–,–,·,·,–,·
O=C(Nc1ccc(Cl)c(Cl)c1)Nc1nccs1,–,–,71,73,78,·
O=C(NCc1cccnc1)c1c[nH]c2cc3c(cc2c1=O)OCCO3,–,–,40.9,27.2,–,–
COc1cc(C(=O)NNC(=S)NCc2ccco2)cc(OC)c1OC,–,–,90.3,–,–,–
Cc1nc2cc(N3CCCCC3)c(NC(=O)c3ccncc3)cc2c(=O)n1Cc1ccc(Cl)cc1,–,62,–,–,–,·
O=C(OCc1ccccc1)N1CCOCCOCCN(C(=O)OCc2ccccc2)CCOCCOCC1,–,–,–,–,–,–
O=C(Nc1cccs1)Nc1c(F)c(F)cc(F)c1F,–,–,43,30,–,–
COc1ccc(CCNC(=O)c2ccc3nc(N4CCCCC4)sc3c2)cc1OC,–,–,·,·,–,·
Cc1ccc(-n2nc3c(=O)n(CCCC(=O)NCc4cccc(F)c4)nc(C)c3c2C)cc1,–,–,·,·,–,·
Nc1ccc(C(=O)CC(=O)Nc2ccc(Cl)cc2)cc1,–,–,·,·,–,·
C=CCNC(=O)CN1CCC(NC(=O)c2ccco2)CC1,–,–,–,–,–,–
COc1ccc(Nc2oc(COc3ccccc3OC)nc2C#N)cc1,–,98.3,–,–,–,–
Nc1nc(Cl)cc(N2CCC(c3cc(-c4ccc(Cl)cc4)n[nH]3)CC2)n1,–,–,44.8,47.5,–,–
SMILES,KLF5 inh,aSyn 5UTR inh,BaF3 tox,Ba/F3 V617F tox,IEC-6 tox,APP transl inh
CCN1C/C(=C\c2cccc([N+](=O)[O-])c2)C(=O)/C(=C/c2cccc([N+](=O)[O-])c2)C1,–,·,–,–,–,96
COc1ccc2nc(C)cc(N/N=C/c3cccc(OC)c3O)c2c1,–,100,·,·,–,·
COc1ccc(N(CC(=O)Nc2ccc(S(=O)(=O)N3CCOCC3)cc2)S(=O)(=O)c2ccccc2)cc1,–,·,–,–,–,–
CC1(C)C(=O)NC(=O)N1Cc1ccccc1,·,–,·,·,·,·
Cc1ccccc1CS(=O)(=O)Cc1ccc(C(=O)NC2CCCCC2)o1,–,–,·,·,–,·
COc1ccc(S(=O)(=O)N2CCC(C(=O)Oc3ccc(C)cc3)CC2)cc1OC,·,–,·,·,·,·
CC(C)c1ccc(/C=N/Nc2ccc(C(=O)O)cc2)cc1,–,85,–,–,–,–
COc1ccccc1Oc1cc(-n2nc(C)cc2C)ncn1,–,–,–,–,–,–
Nc1nc(N2CCN(c3ccccn3)CC2)nc2ccccc12,–,–,·,·,–,·
O=C(CN1CCOCC1)Nc1ncc(Cc2ccccc2Cl)s1,–,–,–,–,–,–
CCN1/C(=C/C=C/C=C/C=C/c2sc3ccccc3[n+]2CC)Sc2ccccc21,–,–,·,·,–,·
COc1ccc(CC(=O)Nc2cccc(-c3cn4ccccc4n3)c2)cc1,–,–,–,–,–,–
CN(C)N1C(N)=C(C#N)C(c2ccc(Br)cc2)C2=C1CC(C)(C)CC2=O (configuration not stated),–,–,·,·,–,·

# Assay outcomes: PubChem, several laboratories
